Only some compounds are listed: those with a hit (about 19% of all), similar ones and a draw of the others.
IL-1B inflam inh: blocks inflammasome-driven IL-1 beta release | THP-1 LPS/ATP IL-1B secretion, AlphaLISA, 16 h; hits give low values | activity change, % at 57.5 µM | 360,000 tested, 4.7% active | AID 743279; in the data active = activity change below about -50%; inconclusive = mostly about -30% to -49%
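Secreted IL-1B measured by AlphaLISA bead assay after 16 h compound exposure of THP-1 cells; compounds (final up to 57.5 uM) added 1 h before LPS (250 ng/mL) and ATP (1.25 mM) stimulation; lower signal means less secretion.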
DT40 TDP1 CPT: DT40-hTDP1 cell growth loss with CPT | chicken DT40 Tdp1-/-;hTDP1 cells + 20 nM CPT, ATP luminescence, 48 h | AID 686979 | Potency, µM (top dose mostly 46.2 µM), most hits filed as inhibitors | 420,000 tested, 12% active; note: nearly all actives have a fitted effect of over 55% in size
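Chicken DT40 Tdp1-/- cells stably complemented with human TDP1 were seeded at 400 cells/well in medium containing 20 nM camptothecin, exposed to pin-transferred compounds, and grown at 37 °C for at least 48 hr. Viability was read as ATP luminescence.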
TDP1 cell noCPT: qHTS for Inhibitors of human tyrosyl-DNA phosphodiesterase 1 (TDP1): qHTS in cells in absence of CPT; 420,000 tested, 15% active; AID 686978, 2013; DT40 Tdp1-/- hTDP1 cells, no CPT, ATP luminescence, 48 h; Potency, µM (series often up to 46.2 µM), hits mostly inhibitors; note: nearly all actives have a fitted effect of over 55% in size
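A cellular qHTS used chicken DT40 cells lacking endogenous Tdp1 but carrying stably transfected human TDP1. Compounds were applied without camptothecin, and cell growth kinetics were judged by ATP-dependent luminescence after ≥48 hr.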
HT1080-NT tox: kills 2HG-producing HT-1080-NT fibrosarcoma cells; 360,000 tested, 1.6% active; HT-1080-NT fibrosarcoma viability, CellTiter-Glo ATP luminescence, 48 h; Potency, µM (top dose mostly 46.1 µM), hits mostly cytotoxic;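 note: NT is the 2HG producing partner of a matched IDH1 knockdown line; nearly all actives have a fitted effect of over 55% in size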
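Viability by CellTiter-Glo luminescence after 48 h compound exposure at 37C of HT-1080-NT cells (750/well, RPMI, 5% FBS). % activity scaled between DMSO wells and medium-only wells, then curve-fitted and categorized by curve class.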
HT1080 IDH1KD tx: kills HT-1080 cells with IDH1 knockdown; 360,000 tested, 2% active; Potency, µM (highest dose often 46.1 µM), actives largely listed as cytotoxic; HT-1080 IDH1 knockdown viability, ATP luminescence, 48 h; AID 686971
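CellTiter-Glo luminescence after 48 h compound exposure at 37 degrees C of IDH1-knockdown HT-1080 cells in 5% FBS RPMI. %Activity scaled between DMSO wells and cell-free media wells, with curves fitted and assigned curve classes.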
Large screens that a line does not name were inactive. Unless noted, calls come from the whole dose curve; as a rule, active = well fitted curve in the direction sought with a large enough effect; inconclusive = small, poorly fitted or top-dose-only effect, or another doubt; inactive = no such curve, though single readings can be large; an effect the other way counts as inactive or inconclusive.

COCC(=O)NCCSc1c(C)[nH]c2ccccc12	none
O=C(NCCc1ccccc1)C1Cc2c(-c3ccccc3Oc3ccccc3)ccnc2O1 (stereo not drawn)	DT40 TDP1 CPT 16µM, TDP1 cell noCPT inconclusive, HT1080-NT tox inconclusive, HT1080 IDH1KD tx inconclusive
CCOC(=O)c1[nH]c2ccccc2c1NC(=O)c1ccc(S(=O)(=O)N(C)C)cc1	none
COc1cccc(OCc2cc(C(=O)NCCc3cccc(C)n3)no2)c1	none
CCn1ccnc1CN(C)Cc1nc(Cc2cccc(C(F)(F)F)c2)no1	none
Cc1c(O)nc(SCC(=O)Nc2nccs2)n(-c2ccccc2F)c1=O	none
O=C(c1cccs1)N1CCN(Cc2cn[nH]c2-c2ccc(F)cc2F)CC1	IL-1B inflam inh -51
O=C(NCc1cccnc1)C1CCN(S(=O)(=O)c2cc(Cl)ccc2Cl)CC1	DT40 TDP1 CPT 7.3µM, TDP1 cell noCPT inconclusive
Cc1ccc(C)c(NS(=O)(=O)c2ccc3c4c(cccc24)C(=O)N3)c1	DT40 TDP1 CPT inconclusive, TDP1 cell noCPT 14.6µM (no result: IL-1B inflam inh, HT1080-NT tox, HT1080 IDH1KD tx)
CC(C)c1nnc(NC(=O)CCC(=O)NCc2cccs2)s1	none
O=c1c2ccccc2nnn1CSc1nnc(COc2ccc(Cl)cc2)n1Cc1ccco1	DT40 TDP1 CPT 23µM, TDP1 cell noCPT 21µM
COc1ccc(NC(=O)COC(=O)C2C3CC4OC(=O)C2C4C3)cc1 (stereo not drawn)	none
O=C(O)C(Cc1c[nH]c2ccccc12)NS(=O)(=O)c1ccc(Cl)c(C(F)(F)F)c1 (stereo not drawn)	none
COc1ccc(OC)c(CN2CCN(C(=O)c3cc(S(=O)(=O)Nc4ccccc4OC)ccc3C)CC2)c1	DT40 TDP1 CPT inconclusive, TDP1 cell noCPT inconclusive
CCOc1ccc(N2C(=O)CC(Sc3nc4ccc(OCC)cc4s3)C2=O)cc1 (stereo not drawn)	DT40 TDP1 CPT 4.11µM, TDP1 cell noCPT 4.61µM
CCN1C(=O)[C@H]2[C@@H](c3ccc(-c4ccccc4)cc3)N[C@@](Cc3ccccc3)(C(=O)OC)[C@H]2C1=O	IL-1B inflam inh -53, DT40 TDP1 CPT inconclusive, TDP1 cell noCPT 18µM
CC(C)(C)NC(=O)C(c1ccncc1)N(C(=O)Cn1nnc(-c2ccc(F)cc2)n1)c1ccccc1F (stereo not drawn)	none
Cc1[nH]nc2c(=S)[nH]c(=O)[nH]c12	TDP1 cell noCPT inconclusive
CCOC(=O)c1ccc(NC(=O)Cn2nnc(-c3ccccc3)n2)cc1	DT40 TDP1 CPT inconclusive, TDP1 cell noCPT inconclusive
Cc1ccc(C(=O)N2CCN(c3ccc(C(F)(F)F)cn3)CC2)c(C)c1	DT40 TDP1 CPT 16µM, TDP1 cell noCPT 21µM
COc1cccc(NC(=O)Nc2nnc(Cc3ccccc3F)s2)c1	DT40 TDP1 CPT inconclusive, TDP1 cell noCPT 23µM, HT1080 IDH1KD tx inconclusive
COC(=O)c1cc2occc2n1Cc1nc(-c2ccc(Cl)cc2)oc1C	DT40 TDP1 CPT inconclusive, TDP1 cell noCPT inconclusive
O=S(=O)(c1ccc(Br)cc1)c1nnn2c1nc(NCc1ccc3c(c1)OCO3)c1sccc12	DT40 TDP1 CPT inconclusive (no result: IL-1B inflam inh, HT1080-NT tox, HT1080 IDH1KD tx)
O=C(O)c1ccccc1C=NN1CCCCCC1	none
Cc1ccc(C(=O)CN2C(=O)C(=O)N(Cc3ccccc3)C2=O)cc1	none
CCOC(=O)Cn1c(=NC(=O)C2COc3ccccc3O2)sc2cc(S(N)(=O)=O)ccc21 (stereo not drawn)	DT40 TDP1 CPT inconclusive, TDP1 cell noCPT 20.6µM
Cn1cnc([N+](=O)[O-])c1S(=O)(=O)Oc1ccc(Cl)cc1	IL-1B inflam inh -97.3, DT40 TDP1 CPT 0.651µM, TDP1 cell noCPT 2.06µM, HT1080-NT tox 20.6µM, HT1080 IDH1KD tx 16.4µM
O=C(Nc1ccccc1F)N1CCC(NC(=O)C23CC4CC(CC(C4)C2)C3)CC1	none
CCOC(=O)c1cc(-c2ccc(OC)cc2)n(CCC(=O)NC2CCN(Cc3ccccc3)CC2)c1C	DT40 TDP1 CPT inconclusive, TDP1 cell noCPT 21µM
CCOC(=O)c1ccc(NC(=O)COc2ccccc2CNCCc2ccccc2)cc1	IL-1B inflam inh -88, DT40 TDP1 CPT inconclusive, TDP1 cell noCPT inconclusive, HT1080-NT tox inconclusive, HT1080 IDH1KD tx inconclusive
